Source: PubChem (National Center for Advancing Translational Sciences (NCATS))
Hits are enriched below; roughly 15% of the tested compounds scored in any of these assays.
DT40 TDP1 no CPT = qHTS for Inhibitors of human tyrosyl-DNA phosphodiesterase 1 (TDP1): qHTS in cells in absence of CPT; DT40 Tdp1-/- hTDP1 cells, no CPT, ATP luminescence, 48 h; Potency, µM (highest dose often 46.2 µM), for the others: at the highest dose activity change, negative = growth inhibition, usual class: inhibitors; 15% of 420,000 active; AID 686978, 2013; note: nearly all actives have a fitted effect of over 55% in size
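Camptothecin absent (DMSO only). Human TDP1-complemented DT40 knockout cells, 400 cells/well, 37 °C for minimum 48 hr; ATP measured via CellTiter-Glo, 30 min dark incubation, luminescence.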
ALOX12 inh = blocks human arachidonate 12S-lipoxygenase; 1.1% of 580,000 active; Potency, µM (series often up to 108 µM), for the others: top-dose activity change, negative = inhibition, most hits filed as inhibitors; P18054; AID 1671190; purified 12hLO, xylenol orange hydroperoxide absorbance
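Purified human 12hLO at 150 nM in 25 mM Hepes, 0.01% Triton X-100, pH 7.0, preincubated 15 min at room temperature with compound. Reaction started with 40 uM arachidonic acid, 30 min at room temperature. Hydroperoxide measured by Fe-xylenol orange, 573/405 nm absorbance ratio.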
VP16 counter = inhibits Gal4-VP16 luciferase reporter, ROR gamma counter-screen | Drosophila S2 Gal4-VP16 UAS-luciferase, luminescence, 20 h | 3.5% of 310,000 active | Potency, µM (highest dose often 53.6 µM), without a hit: top-dose activity, negative = inhibition, actives largely listed as inhibitors;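 note: Gal4-VP16 expression switched on by copper sulfate through the metallothionein promoter; nearly all actives have a fitted effect of over 50% in size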
RORg inh = inhibitors of mouse ROR gamma transcriptional activity; P51450; Drosophila S2 Gal4-RORgamma UAS-luciferase reporter, 20 h; Potency, µM (top dose mostly 53.6 µM), without a hit: at the top dose activity change, negative = inhibition, most hits filed as inhibitors; 5.4% of 310,000 active; AID 2551; note: nearly all actives have a fitted effect of over 60% in size
Target sequence (P51450 whole entry, looked up, the tested form may be a part): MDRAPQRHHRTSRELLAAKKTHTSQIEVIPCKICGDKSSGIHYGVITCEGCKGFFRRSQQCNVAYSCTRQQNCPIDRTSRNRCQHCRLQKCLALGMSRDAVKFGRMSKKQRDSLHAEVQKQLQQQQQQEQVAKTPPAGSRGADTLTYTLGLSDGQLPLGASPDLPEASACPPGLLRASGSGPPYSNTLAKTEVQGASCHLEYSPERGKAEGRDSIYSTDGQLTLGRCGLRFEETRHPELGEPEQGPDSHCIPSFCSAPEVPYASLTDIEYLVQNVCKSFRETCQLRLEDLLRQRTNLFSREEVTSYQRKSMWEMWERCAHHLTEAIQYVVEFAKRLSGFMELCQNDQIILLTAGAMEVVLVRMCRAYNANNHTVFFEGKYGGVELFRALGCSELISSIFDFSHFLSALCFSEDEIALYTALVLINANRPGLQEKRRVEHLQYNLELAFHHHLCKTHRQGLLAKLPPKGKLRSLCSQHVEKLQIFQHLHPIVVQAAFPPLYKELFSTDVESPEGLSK
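A Gal4/UAS one-hybrid system in insect cells: metallothionein-promoter Gal4–ROR gamma fusion plus Photinus luciferase reporter. Copper sulfate 700 uM final, 20 hr ambient incubation, luminescent detection after 10 min with reagent.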
DT40 TDP1 CPT = DT40-hTDP1 cell growth loss with CPT; chicken DT40 Tdp1-/-;hTDP1 cells + 20 nM CPT, ATP luminescence, 48 h; Potency, µM (doses to about 46.2 µM), inactives show at the highest dose activity change, negative = growth inhibition, actives largely listed as inhibitors; 12% of 420,000 active; AID 686979; note: nearly all actives have a fitted effect of over 55% in size
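Cell growth measured by CellTiter-Glo luminescence after a minimum 48 h, 37 C compound exposure with 20 nM CPT in Tdp1-knockout DT40 cells stably expressing hTDP1, seeded 400/well; qHTS titration format.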
ELG1 repair inh = inhibitors of ELG1-dependent DNA repair in HEK293T cells. AID 504467. HEK293T ELG1-luciferase reporter, luminescence, 16 h; DNA damage induced by 5-fluorouridine. 2.3% of 330,000 active. Potency, µM (highest dose often 46.1 µM), without a hit: top-dose activity change, negative = inhibition, most hits filed as inhibitors; note: nearly all actives have a fitted effect of over 55% in size
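Quantitative HTS, concentration-response format. 2,000 cells/well co-treated with 5-fluorouridine and compound, 16 hr in 5% CO2 at 37 °C; ONE-Glo luminescence read after 30 min.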
Numbers without * were called inactive; ? = inconclusive; . = no result shown; [ ] = dose if it differs, or a comment. Calls come from the whole dose curve; as a rule, active = well fitted curve in the direction sought with a large enough effect; inconclusive = small, poorly fitted or top-dose-only effect, or another doubt; inactive = no such curve, though single readings can be large; an effect the other way counts as inactive or inconclusive. % is set by controls: 0 for no effect and ±100 for the full control effect; potency is the fitted concentration of half-maximal effect.

SMILES | DT40 TDP1 no CPT | ALOX12 inh | VP16 counter | RORg inh | DT40 TDP1 CPT | ELG1 repair inh
CCC(O)CC(C(=O)NNc1ccccc1)C(=O)NNc1ccccc1 (centres undefined) | -1% | 11µM* | 1% | 16% | 23% | ?
S=C1NC2=C(CCC/C2=C\c2ccccc2)C(c2ccccc2)N1 (centres undefined) | 15µM* | ? | 8.9µM* | 3.5µM* | ? | 8%
CC1CCCC(C)N1NC(=O)c1cccc(S(=O)(=O)N2CCc3ccccc32)c1 (centres undefined) | ? | -1% | -4% | -38% | -29% | -10%
N#Cc1nc(-c2ccco2)oc1N1CCC(C(=O)N2CCC(CCN3CCOCC3)CC2)CC1 | . | -25% | . | . | . | .
O=S(=O)(Nc1ccc(F)cc1Cl)c1ccc(-c2cnc(C3CC3)o2)cc1 | 0.73µM* | 11% | -26% | ? | 0.65µM* | -9%
O=C(NCC(c1cccnc1)N1CCc2ccccc2C1)C(=O)Nc1ccccc1F (centres undefined) | 21µM* | -2% | . | . | 15µM* | .
Cc1ccc(-n2c(C)cc(C(=S)N3CCOCC3)c2C)cc1C | 15µM* | -24% | -28% | 14µM* | 23µM* | -23%
Cc1cc(N2CCC(C)CC2)nc(NCc2ccccc2)n1 | 16µM* | ? | -22% | ? | ? | ?
CCOC(=O)C1C(C(=O)OC)=C(c2ccc(OC)cc2)c2ccccc2N1S(=O)(=O)C(F)(F)F (centres undefined) | 16µM* | ? | -2% | 9% | ? | 12µM*
COc1cc(C2CC(=O)Oc3c2c(=O)[nH]c2ccccc32)cc2c1OCO2 (centres undefined) | . | 17% | . | . | . | .
O=C(CCCc1ccccc1)N1CCN(c2ccc([N+](=O)[O-])cc2)CC1 | 18µM* | 0% | ? | ? | 18µM* | -11%
COC(=O)N(C)C[C@@H]1OCc2ccccc2-c2c(n(C)c3ccccc23)C(=O)N([C@H](C)CO)C[C@@H]1C | 26µM* | 2% | . | . | ? | .
NC(=O)CSc1cn(CCNC(=O)c2cccs2)c2ccccc12 | -17% | 8%[57.4 µM] | -7% | -39% | -4% | 29%
C#CCOc1ccc(/C=C(/C#N)c2ccc(F)cc2)cc1OC | . | -19% | . | . | . | .
O=C(O)[C@H]1CCCC[C@H]1C(=O)Nc1ccc(Nc2ccccc2)cc1 | ? | 0% | 1% | ? | -13% | -1%
CC(NC(=O)c1ccco1)c1nc2ccccc2n1Cc1ccccc1 (centres undefined) | . | -1% | . | . | . | .
COc1ccc(S(=O)(=O)N2CCN(C(=O)CN3C(=O)NC(C)(c4ccc5ccccc5c4)C3=O)CC2)cc1 (centres undefined) | 23µM* | -20% | . | . | ? | ?
CCn1cc(-c2ccc(C)cc2)cc1C(=O)O | . | 11% | . | . | . | .
C[S+](=O)([O-])N1CC2(CCCN(Cc3ccc(Cl)cc3)C2)Cc2ccccc21 (centres undefined) | . | 4%[6.33 µM] | . | . | . | .
CCn1c(SCC(=O)N2CCCCC2C)nc2ccsc2c1=O (centres undefined) | ? | -3% | -4% | 14% | 10µM* | -27%
Cc1ccc(-c2noc(CNC(=O)c3ccc(C)c(Cl)c3)n2)cc1 | 23µM* | -28% | . | . | ? | .
COc1cc2c(cc1OC)C(c1ccc(Cl)cc1)N(c1cccc(C#N)c1)C(=O)C2 (centres undefined) | ? | -15% | . | . | 23µM* | .
Nc1nonc1-c1nc2ccccc2n1CC(=O)Nc1ccc(F)cc1 | 9.2µM* | -24% | . | . | 15µM* | .
COc1ccc(OC)c(NC(=S)NCCSc2ccc(C)cc2)c1 | 16µM* | ? | ? | 14µM* | ? | 3%
COc1ccc(-n2c(=O)c3c4c(sc3n(Cc3ccc(F)cc3)c2=O)CN(C(C)=O)CC4)c(OC)c1 | 13µM* | -2% | . | . | 21µM* | .
SMILES | DT40 TDP1 no CPT | ALOX12 inh | VP16 counter | RORg inh | DT40 TDP1 CPT | ELG1 repair inh
CCOC(=O)C(NC(=O)c1ccccc1)(Nc1ccccc1OC)C(F)(F)F (centres undefined) | . | 1% | . | . | . | .
COc1ccc2cc(Br)ccc2c1CC(=O)NC(C)C | ? | 1% | -10% | 6% | -9% | 2%
O=C1NCCCCCN(C(=O)Cc2cccc(F)c2)[C@@H]2CCCC[C@H]12 | . | 48% | . | . | . | .
CCOC(=O)c1c(NC(=O)CN2CCOCC2)sc2c1CCCC2 | 21µM* | 0% | 2% | -11% | ? | -24%
Cc1ccccc1Nc1c2c(nc3ccccc13)CCCC2 | . | -11% | . | . | . | .
N#Cc1cccc(C(=O)OCc2cc(-c3ccc(Cl)cc3)no2)c1 | . | 4% | . | . | . | .
COc1ccc(C2C3=C(CCCC3=O)Nc3ccc4ncccc4c32)cc1OC (centres undefined) | 12% | -4% | 11% | -6% | -1% | ?
Cc1oc(-c2ccccc2Cl)nc1CN1CCCCC1c1cccnc1 (centres undefined) | -27% | 1% | 10% | -18% | -18% | -4%
O=C(Nc1ccnn1C1CCN(Cc2ccc(-c3ccco3)cc2)CC1)C1CC1 | . | 11µM* | . | . | . | .
Cc1ccc(S(=O)(=O)Nc2ccc(-c3ccccc3)cc2)cc1 | . | 0% | . | . | . | .
COc1ccc(CNC(=O)c2cccc(S(=O)(=O)N3CCCCC3)c2)cc1OC | ? | -21% | . | . | 13µM* | ?
COc1ccccc1CN1CCC(CNC(=O)c2cnn(-c3ccc(Cl)cc3)c2C2CCN(C(=O)OC(C)(C)C)CC2)CC1 | 5.2µM* | -6% | . | . | 3.7µM* | .
COc1ccc(CN2C=C(C(=O)OCc3noc(C4CCCC4)n3)C(C)=NS2(=O)=O)cc1 | . | 16% | . | . | . | .
